Experimental data reported in the supplement of paper PMC10121225.

These molecules were tested on hN + hpA co-culture (H1 iNGN2 human neurons + human primary astrocytes) (assay: presynaptic density (SYNAPSIN1 puncta per MAP2 neurite area), Z-score vs DMSO controls; higher = more presynaptic puncta (synapse-promoting)). Conditions: 3 µM; 72 h.
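Further: immunostained co-cultures imaged by high-content microscopy, Z-score per plate against mean and SD of 0.1% DMSO wells, compounds added on differentiation day 18, analysed day 21.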

| Structure (SMILES) | presynaptic density (Z-score) |
| --- | --- |
| CC(C)c1cc(-c2n[nH]c(=O)n2-c2ccc3c(ccn3C)c2)c(O)cc1O [Ganetespib (STA-9090)] | 2.03 |
| Oc1ccc2ccccc2c1SSc1c(O)ccc2ccccc12 [1-1-Dithiodi-2-naphthtol] | -0.787 |
| O=C(N/N=C/c1ccc(O)c(O)c1)c1cc2ccccc2cc1O | -0.146 |
| C[C@@H]1C(=O)O[C@H]2C[C@@]34[C@H]5C[C@@H](C(C)(C)C)[C@]36[C@@H](OC(=O)[C@@H]6O)O[C@@]4(C(=O)O5)[C@]21O | -0.498 |
| S=C=Nc1cccc(NC(=S)NCCCCNC(=S)Nc2cccc(N=C=S)c2)c1 | 0.95 |
| Cc1c(Cc2ccc3ccccc3n2)c2cc(F)ccc2n1CC(=O)O | -1.02 |
| CC(C)(F)C[C@H](N[C@@H](c1ccc(-c2ccc(S(C)(=O)=O)cc2)cc1)C(F)(F)F)C(=O)NC1(C#N)CC1 [Odanacatib (MK-0822)] | -0.252 |
| C=CC(=O)Nc1cccc(Oc2nc(Nc3ccc(N4CCN(C)CC4)cc3OC)ncc2Cl)c1 | -0.275 |
| CCO[C@@H]1OC(=O)C[C@@H]1NC(=O)[C@@H]1CCCN1C(=O)[C@@H](NC(=O)c1ccc(N)c(Cl)c1)C(C)(C)C | -1.02 |
| CC(=O)c1c(C)c2cnc(Nc3ccc(N4CCNCC4)cn3)nc2n(C2CCCC2)c1=O | -0.609 |
| O=C1NC(=O)C(c2ccccc2[N+](=O)[O-])=C1Nc1ccc(O)c(Cl)c1 | -0.662 |
| CNCc1ccc(-c2cc(-c3nc(-c4ccc(S(=O)(=O)C(C)C)cc4)cnc3N)on2)cc1 | -1.03 |
| COc1ccc2c(c1)c(C1=C(c3c[nH]c4ccccc34)C(=O)NC1=O)cn2CCCN(C)C | -0.96 |
